Here are results for 16 molecules from publication PMC5540273 (PLoS ONE, 2017).

Test [1] concerns PRKCI.
The subject of test [2] is T1, PKAC-alpha.
T1 construct: gene PRKACA

In test [3] the test system is PIKFYVE.
Test [4] deals with PRKD1.
For test [5], the system named is PRKD2.
Test [6] relates to PRKD3.
For test [7], the system named is PLK4.
Test [8] relates to T2, PIK4CB.
T2 construct: gene PI4KB

Test [9] deals with PIK3CB.
For test [10], the system named is PIK3CD.
In test [11] the test system is PKN1.

pKd: −log10 of the molar value. “And” between values parts separate entries of the source, which are not always exact repeats. Identical values can stand only once. A value given as a limit tells only on which side of the number the result lay.
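Further: kd values determined as follow-up on hits from a single-replicate KINOMEscan panel screen.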

A word on the pKd: it is the Kd on a negative log10 scale, so that one unit is a factor of ten. As to `CC(C)(C)c1ccc(C(=O)Nc2cn3cc(Cl)ccc3n2)cc1`, the pKd in test [1] was less than 5.00.

Turning to `CCCc1ccc(S(=O)(=O)NC2CCN(c3ccnc(Nc4ccc(F)cc4)n3)C2)cc1` (stereo not shown) [GSK1379715], the pKd in [2] was less than 5.00.

As to `Cc1cccc(-c2nc(Nc3ccc4[nH]ncc4c3)c3ccccc3n2)n1` [GW857175], the pKd in test [3] was 6.15; in [4], 7.72; in test [5], 7.82; in [6], 7.96.

`Cc1cccc(-c2nc(Nc3cccc(C(N)=O)c3)c3ccccc3n2)n1` [GW876019] gave a pKd in [6] of 6.09.

Regarding `COc1cc2ncnc(Nc3ccc4nc(-c5ccccc5)[nH]c4c3)c2cc1OC.Cl` [GW282450], the pKd in test [7] is 5.80.

On to `Cc1cccc(-c2cc(Nc3ccncc3)c3ccccc3n2)n1` [GSK223675], for which the figures for the pKd in [4], in test [5] and in test [6] were 7.00, 6.52 and 6.68, respectively.

On to `Cc1cccc(-c2nc(Nc3ccncc3)c3ccccc3n2)n1` [GW855857], for which the pKd in test [4] is 8.01; in test [5], 7.77.

Turning to `CS(=O)(=O)c1ccc(-c2nc3n(c2-c2ccncc2)CCC3)cc1` [SKF-105942], in test [8], the pKd was less than 5.00.

Regarding `Cc1c(Cn2ccn3c(=O)cc(N4CCOCC4)nc23)cccc1C(F)(F)F` [GSK2289044], the pKd in test [9] was 8.82; in test [10] it was 6.77.

Turning to `CSc1nn2c(=O)cc(N3CCOCC3)nc2n1Cc1cccc(C(F)(F)F)c1C` [GSK2363608], the pKd was 9.32 and 9.59 in [9]; 7.19 and 7.33 in [10].

Regarding `Cc1ccc(C(=O)Nc2ccc(Nc3ccnc4cc(-c5ccccn5)ccc34)cc2O)cc1.Cl` [GW440146], the negative logarithm of the Kd (pKd) in test [10] was less than 5.00.

Take `Cc1cccc(-c2nc(C)cc(Nc3ccncc3)n2)n1` [GSK257997]: the negative logarithm of the Kd (pKd) was 5.96 in test [5] and 6.00 in test [6].

Take `CN1C(=O)C(Nc2ccc(Cl)c(C(=O)O)c2)=C(c2ccc(Cl)cc2)C1=O` [SB-404290]: the pKd in test [11] is less than 5.00.

`COc1ccc(Nc2nccc(NCCNC(=O)Nc3ccccc3F)n2)cc1` [GSK1379901] had a pKd in test [5] of less than 5.00.

Consider `COc1ccccc1CNC(=O)c1cc(C(=O)c2ccccc2C)c[nH]1` [GSK364507], for which the pKd in test [7] is less than 5.00.

In [8], `Cl.NC(=O)c1cccc(Nc2nccc(Nc3ccc(Oc4cccc(Cl)c4)c(Cl)c3)n2)c1` [GW659008] showed a negative-log Kd (pKd) of less than 5.00.
